Reference: PubChem BioAssay (NCI)
The panel holds about 83,000 compounds, 20% with a hit somewhere; the sample as a whole holds those more often.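 Values shown are percent growth following 48 h exposure of cells in 96-well plates to a single concentration of compound; below 10 was considered active.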 Unmarked numbers belong to inactive results. Activity calls are given as the source filed them.

How the values were obtained:
Assay in all cases: NCI-60 one-dose screen, 48 h (100 = growth as untreated, 0 = no growth, -100 = all killed)
Settings in all cases: 10 µM unless noted
T-47D breast = test system: T-47D breast
BT-549 breast = test system: BT-549 breast
MDA-MB-435 melanoma = test system: MDA-MB-435 melanoma
SW-620 colon = test system: SW-620 colon
MCF7 breast = test system: MCF7 breast
HCT-116 colon = test system: HCT-116 colon
HCC-2998 colon = test system: HCC-2998 colon
KM12 colon = test system: KM12 colon

| SMILES | growth (T-47D breast) | growth (BT-549 breast) | growth (MDA-MB-435 melanoma) | growth (SW-620 colon) | growth (MCF7 breast) | growth (HCT-116 colon) | growth (HCC-2998 colon) | growth (KM12 colon) |
| --- | --- | --- | --- | --- | --- | --- | --- | --- |
| Nc1nc(N)c(N=Nc2ccccc2)c(-c2ccccc2)n1 | 10.2% | 47% | 73.1% | 86.3% | 19.4% | 69.7% | 76.4% | 33.4% |
| CCN(CC)CCN1C(=O)c2c(c(C)c3c(oc4ccc(O)cc43)c2C)C1=O | 0.129% (active) | 105% | 76.9% | 2.51% (active) | 4.29% (active) | -62.6% (active) | 23.5% | 32.3% |
| COc1cc(OC)c(/C=C/C(=O)c2c(O)cc(OC)c(C3CCN(C)CC3)c2OC)c(OC)c1 | -74.5% (active) | -6.55% (active) | -87.9% (active) | -83.8% (active) | -86.1% (active) | -100% (active) | -94.5% (active) | -62% (active) |
| CCOC(=O)C(=CNc1cnc(Nc2ccc(N3CCOCC3)cc2)nc1Oc1ccc(OC)cc1)C(=O)OCC | 84.7% | 77.3% | 61.7% | 46.8% | 61.3% | 11.4% | 91.7% | 76.8% |
| Cc1ccc(/C=C/C(=O)c2cccc(OCCCOc3cccc(C(=O)/C=C/c4ccc(C)cc4)c3)c2)cc1 | 58.4% | 79.7% | 89.3% | 68.1% | 2.54% (active) | 18.3% | 66.3% | 78.8% |
| Cc1cn(-c2cc(NC(=O)c3cncc(C#Cc4c(N)ncc5ccc(F)cc45)c3)cc(C(F)(F)F)c2)cn1 | 65.8% | 86.4% | 36.6% | 33.3% | 31.5% | 19.4% | 77.4% | 14.1% |
| COc1ccc(/C(C)=C(\c2ccc(Cl)cc2)c2ccc(OCCN3CCCCC3)cc2)cc1 | 48.1% | 73.1% | 58% | 24.5% | 20.3% | 31.9% | 91.3% | 25.7% |
| O=c1ccc(=O)n(-c2nc(-c3ccc([N+](=O)[O-])cc3)cs2)[nH]1 | 98.5% | 98.5% | 99.1% | 101% | 90.1% | 95.2% | 106% | 99.6% |
| CC(=O)c1sc2sc(C(C)=O)c(C)c2c1C | 89% | 105% | 102% | 102% | 73.1% | 83.1% | 102% | 107% |
| CN(C)CCN1C(=O)c2cccc3c(/C=C/CN4C(=O)c5cccc6cccc(c56)C4=O)ccc(c23)C1=O | 97.6% | 97% | 89.3% | 11.9% | -71.6% (active) | 9.57% (active) | 36.4% | -79.4% (active) |
| FC(F)(F)c1ccc(Cn2cc(CSc3nc4ccccc4s3)nn2)cc1 | 90% | 92.3% | 101% | 98.1% | 92.8% | 98.2% | 104% | 99% |
| COc1cccc(CNc2c3ccccc3nc3ccccc23)c1 | 45.9% | 68.7% | 43% | 25.5% | 14.6% | 9.89% (active) | 39.3% | 35.9% |
| CC[N+]1(CC)CC[N+]2(CCCC(C)CC2)CC1 (centres undefined) | 103% | 113% | 110% | 103% | 96% | 104% | 99.9% | 104% |
| CC1(C)N=C(N)N=C(N)N1c1cccc(CCc2ccccc2)c1 | 37.7% | 42.4% | 47.5% | 27.4% | 23.8% | 19.8% | 2.34% (active) | 21.9% |
| Nc1[nH]c(=S)nc2oc(-c3ccccc3)c(-c3ccccc3)c12 | 96.8% | 106% | 104% | 106% | 96.6% | 101% | 110% | 98.9% |
| CCN1C(=O)N(CC)C2C1NC(=S)N2/N=C/c1ccc(OC)cc1 (centres undefined) | 49.8% | 59.4% | -13.7% (active) | 25.6% | 22.5% | 24.7% | 67.8% | 31.2% |
| CC(=O)c1ccc(Nc2nccc(-c3ccc4ccccc4c3)n2)cc1 | 88.1% | 101% | 69.1% | 98.6% | 75.8% | 104% | 104% | 81.8% |
| O=C(CI)NC(=O)NC(=O)NCc1ccccc1 | 18.8% | 37.2% | 21% | 25.2% | 12% | 13.3% | – | 88.6% |
| COC(=O)c1cc(Br)ccc1O | 119% | 103% | 116% | 114% | 99.2% | 108% | 110% | 126% |
| Cn1c2c(c3ccc(Cl)c(Cl)c31)C(C#N)C(C)(C)NC2=O (centres undefined) | 74.2% | 88.1% | 80.9% | 67.5% | 95.3% | 76.9% | – | 91.9% |
| COC(=O)N1CC(Oc2ccccn2)C2CC1c1ccccc1O2 (centres undefined) | 99.9% | 99.5% | 105% | 102% | 102% | 97.2% | 104% | 107% |
| COc1ccc(CCN(CC(=O)N(CC(N)=O)C2CCC[C@@H]2OCc2ccccc2)C(=O)CN(C(=O)CN(CCc2ccc(Cl)cc2)C(=O)CN(C(=O)CN(C)Cc2ccccc2F)[C@H](C)C2CCCCC2)[C@H](C)C2CCCCC2)cc1OC (some centres undefined) | 27% | 47.3% | 26% | 53.2% | 14.1% | 22.4% | – | 20.2% |
| CNCc1cccc2c1OCCOCCOCCNS(=O)(=O)c1ccc(cc1)-c1cnc(N)c(n1)C(=O)N2 | 70.4% | 28.3% | 35.1% | 15.5% | 11.8% | 7.19% (active) | 21.7% | 20.2% |
| CN(Cc1cc(Br)cc(Br)c1O)Cc1cc(Br)cc(Br)c1O | 42.6% | 57.8% | 52.6% | 24.5% | 17.7% | 7.44% (active) | – | 42.5% |
| COc1ccc2c(c1)CCc1[nH]nc(-c3cc(OC)c(OC)c(OC)c3)c1-2 | 31.3% | 5.42% (active) | -30.3% (active) | 20.4% | 6.38% (active) | -3.02% (active) | 5.58% (active) | 7.02% (active) |
| C=C(c1ccc(OC)c(/C=C/C(=O)c2ccc3c(c2)OCO3)c1)c1cc(OC)c(OC)c(OC)c1 | 8.67% (active) | 12.7% | 23.2% | 5.67% (active) | 16.1% | 2.56% (active) | 9.86% (active) | 4.46% (active) |
| CSc1nc(C)c([N+](=O)[O-])c(N)n1 | 107% | 98.9% | 107% | 104% | 94.3% | 91.1% | 114% | 99.5% |
| COc1cc(/C=C/C(=O)c2ccc(-n3cc(CN4CCN(c5cc6c(cc5F)c(=O)c(C(=O)O)cn6C5CC5)CC4)nn3)cc2)ccc1O | 75.3% | 90.4% | 74% | 85.4% | 37.6% | -53.4% (active) | – | 29.9% |
